Molecules are shown by their SMILES. Inconclusive results are not listed. Calls of active or inactive are those of the source. The call rests on the fitted dose curve; in most records, active means well fitted activation curve with a large enough effect; inconclusive means small, poorly fitted or top-dose-only effect; inactive means no such curve, though single readings can be large or run the other way.

The test deals with Cellular tumor antigen p53 (Homo sapiens) (UniProt P04637). The test is described as follows: Primary qHTS for small molecule compounds that upregulate eGFP-tagged delta133p53alpha (in N-terminal) cells. (AID 2060322).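 Further: series mostly up to about 56 µM; 0% = DMSO vehicle and 100% = reference activator; nearly all actives have a fitted effect of over 75% in size.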 The conditions noted are these: NCI-H358 eGFP-delta133p53alpha fluorescence, 24 h; activation: active compounds read high. The gist of the method: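 NCI-H358 cells pre-induced 24 h with 10 ng/ml doxycycline to express N-terminal eGFP-delta133p53alpha, then dosed 24 h at 37C without doxycycline; fixed, Hoechst-stained, GFP intensity by laser scanning cytometry, normalized to DMSO (0%) and 57.5 uM 5-azacytidine (100%).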
Sequence of Cellular tumor antigen p53 (Homo sapiens) (P04637 whole entry, looked up): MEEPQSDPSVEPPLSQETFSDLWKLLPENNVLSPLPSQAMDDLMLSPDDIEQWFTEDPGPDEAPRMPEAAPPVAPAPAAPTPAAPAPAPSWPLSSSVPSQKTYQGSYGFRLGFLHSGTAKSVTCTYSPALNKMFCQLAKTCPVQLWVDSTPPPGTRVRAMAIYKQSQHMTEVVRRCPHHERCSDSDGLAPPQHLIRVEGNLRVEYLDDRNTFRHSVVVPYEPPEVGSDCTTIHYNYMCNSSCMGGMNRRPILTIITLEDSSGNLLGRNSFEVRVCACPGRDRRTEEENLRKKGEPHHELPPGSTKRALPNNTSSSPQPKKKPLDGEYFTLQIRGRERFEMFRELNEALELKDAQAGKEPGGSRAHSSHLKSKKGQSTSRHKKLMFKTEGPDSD
Regarding `CCCc1c2oc(C(=O)O)cc(=O)c2cc2c(=O)cc(C(=O)O)n(CC)c12`, the activation was -10% (inactive).

Consider `C[N+]1(C)CCC(=C(c2ccccc2)c2ccccc2)CC1`, for which the activation was 28.8% (inactive).

Consider `Oc1cccc(-c2c3nc(c(-c4cccc(O)c4)c4ccc([nH]4)c(-c4cccc(O)c4)c4nc(c(-c5cccc(O)c5)c5ccc2[nH]5)CC4)C=C3)c1`, for which the activation was 25.9% (inactive).

For the molecule `CC1(C)CO[C@@H](CC(=O)O)CN1`, the activation was -5.86% (inactive).

Take `Cc1cccc(N(C)C(=S)Oc2ccc3c(c2)C2CCC3C2)c1` (stereo not given): the activation was -15.1% (inactive).

`CC(=O)O[C@H]1CC[C@@]2(C)C(=CC[C@@H]3[C@@H]2CC[C@]2(C)C(C(C)=O)=CC[C@@H]32)C1`: the activation was 4.18% (inactive).

On to `Cc1c(C)n(CCN(C)C)c2ccc(C(=O)OCCN(C)C)cc12`, for which the activation was -11.9% (inactive).

`Cc1c(C)n(Cc2ccccc2)c2ccc(C(=O)OCCN(C)C)cc12`: the activation is -0.837% (inactive).

For the molecule `O=C(OOC(=O)c1ccccc1)c1ccccc1`, the activation was -15.1% (inactive).

Consider `CN(C)CCC[C@@]1(c2ccc(F)cc2)OCc2cc(C#N)ccc21`, for which the activation is 15.3% (inactive).

In the case of `CC(=O)Nc1cccc(O)c1`, the activation was -4.18% (inactive).

For `CC(=Cc1ccccc1)C=C1SC(=S)N(CC(=O)O)C1=O`, the activation was -1.94% (inactive).

On to `COc1ccc(-n2nc(CCC(=O)N(C)O)cc2-c2ccc(Cl)cc2)cc1`, for which the activation is -8.47% (inactive).

In the case of `COc1cc(C)nc(-n2nc(C)cc2OC)n1`, the activation was -12.6% (inactive).

Consider `O=C(C=Cc1cccnc1)NCCCCC1CCN(C(=O)c2ccccc2)CC1`, for which the activation is 8.39% (inactive).

(Values after PubChem BioAssay (NCATS).)
